# The supplement of paper PMC6607015
# Counter-ions that a name gives are not always drawn.
# How the values were obtained:
# Details in all cases: compound concentration in added solution (µM; 5 µl added to 20 µl cells): 10; 18 h
# A431 [1] = assay: LBPA endosome anti-LBPA integrated intensity (sum per cell), Z-score; higher = more LBPA staining
# In short: (§1)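 In duplicate 384-well imaging plates, 3,500 HeLa MZ or A431 cells in 20 µl per well were seeded onto 5 µl of 10 µM compound solution. The cells were incubated for 18 h, fixed in 4% PFA and stained with 6C4 anti-LBPA antibody, filipin, propidium iodide and CellTracker green before four 20× images were acquired per well. Values are AcuityXpress-normalised Z-scores of per-cell integrated LBPA or filipin intensity, obtained by MetaXpress segmentation over the whole cell or in LBPA endosomes.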
# HeLa MZ [2] = assay: as above
# In short: as §1
# A431 [3] = assay: whole-cell filipin (free cholesterol) integrated intensity, Z-score; higher = more cholesterol staining
# In short: as §1
# HeLa MZ [4] = assay: as above
# In short: as §1
# A431 [5] = assay: filipin (cholesterol) integrated intensity within LBPA endosomes, Z-score; higher = more cholesterol in LBPA endosomes
# In short: as §1
# HeLa MZ [6] = assay: as above
# In short: as §1
SMILES,LBPA endosome anti-LBPA integrated intensity (z-score) (A431 [1]),LBPA endosome anti-LBPA integrated intensity (z-score) (HeLa MZ [2]),whole-cell filipin (z-score) (A431 [3]),whole-cell filipin (z-score) (HeLa MZ [4]),filipin (z-score) (A431 [5]),filipin (z-score) (HeLa MZ [6])
NCCCC[C@H](N[C@@H](CCc1ccccc1)C(=O)O)C(=O)N1CCC[C@H]1C(=O)O [Lisinopril],-0.555,-0.949,-0.886,-0.862,-0.636,-0.71
Cc1ccc(C(=O)c2ccc(CC(=O)O)n2C)cc1 [Tolmetin sodium salt dihydrate],-0.35,-0.0177,-0.301,-0.429,-0.412,-0.483
C#C[C@]1(OC(C)=O)CC[C@H]2[C@@H]3CCC4=C[C@@H](OC(C)=O)CC[C@@H]4[C@H]3CC[C@@]21C [Ethynodiol diacetate],-0.254,0.88,0.227,0.371,-0.191,-0.00334
CCOC(=O)[C@@](C)(N)Cc1ccc(O)c(O)c1 [Methyldopate hydrochloride],-0.346,-0.632,-0.323,-0.577,-0.327,-0.42
Cc1c(Nc2ncccc2C(=O)O)cccc1C(F)(F)F [Flunixin meglumine],-0.51,-0.897,-0.493,-0.611,-0.459,-0.549
CN(C)/N=N/c1[nH]cnc1C(N)=O [Dacarbazine],-0.547,-0.605,-0.746,-0.976,-0.487,-0.668
NC12CC3CC(CC(C3)C1)C2 [Adamantamine fumarate],-0.644,-1.51,-0.89,-0.605,-0.499,-0.616
CC(=O)Nc1ccc(OCC(O)CNC(C)C)cc1 (stereo not drawn) [Practolol],-0.578,-0.861,-0.908,-0.531,-0.573,-0.506
c1ccc([C@H]2CN3CCSC3=N2)cc1 [Levamisole hydrochloride],-0.398,0.59,-0.758,-0.886,-0.52,-0.182
CN1CCC(OC(c2ccccc2)c2ccccc2)CC1 [Diphenylpyraline hydrochloride],0.268,1.06,0.89,0.448,0.505,0.456
CS(=O)(=O)c1ccc([C@@H](O)[C@@H](CO)NC(=O)C(Cl)Cl)cc1 [Thiamphenicol],-0.461,-0.533,-0.551,-0.526,-0.439,-0.625
CN(Cc1ccc(C(C)(C)C)cc1)Cc1cccc2ccccc12 [Butenafine Hydrochloride],-0.698,-1.43,-0.644,-0.481,-0.512,-0.793
CC(C)(C)NC(=O)[C@H]1CC[C@H]2[C@@H]3CC[C@H]4NC(=O)C=C[C@]4(C)[C@H]3CC[C@]12C [Finasteride],-0.353,-0.576,0.536,0.274,-0.256,-0.306
